# Assay results published in PubChem BioAssay (NCI).
# The panel holds about 83,000 compounds, 20% with a hit somewhere; the sample as a whole holds those more often.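 Cells were grown in 96-well plates and exposed to the test compound at a single concentration for 48 hours; results are reported as percent growth, with values below 10 considered active.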 Unmarked numbers belong to inactive results. Activity calls are given as the source filed them.
# Legend:
# Test in all cases: NCI-60 one-dose screen, 48 h (100 = growth as untreated, 0 = no growth, -100 = all killed)
# Conditions in all cases: 10 µM unless noted
# HCT-15 colon = system: HCT-15 colon
# HT29 colon = system: HT29 colon
# SNB-75 CNS = system: SNB-75 CNS
# SNB-19 CNS = system: SNB-19 CNS
# U251 CNS = system: U251 CNS
# PC-3 prostate = system: PC-3 prostate
# SK-MEL-5 melanoma = system: SK-MEL-5 melanoma
# UACC-62 melanoma = system: UACC-62 melanoma
# SK-MEL-28 melanoma = system: SK-MEL-28 melanoma
Structure (SMILES),growth (HCT-15 colon),growth (HT29 colon),growth (SNB-75 CNS),growth (SNB-19 CNS),growth (U251 CNS),growth (PC-3 prostate),growth (SK-MEL-5 melanoma),growth (UACC-62 melanoma),growth (SK-MEL-28 melanoma) [%]
COc1ccc(-c2c(-c3nc4ccc(N5CCOCC5)cc4[nH]3)[nH]c(C)c2C(C)=O)cc1,3.79% (active),20.8%,1.76% (active),39.7%,54.3%,48.7%,22.2%,15.7%,45.8
Cn1cc(-c2nc(-c3c[nH]c4ncccc34)cs2)c2cc(Br)ccc21,64.2%,70.5%,80.5%,108%,72.9%,76.7%,91.8%,80.5%,102
CC1(C)NC2=C(C(Nc3cccnc3)N1)C(c1ccc([N+](=O)[O-])cc1)C(C(=O)c1ccc(N=[N+]=[N-])cc1)O2 (configuration not stated),104%,113%,96.2%,98.7%,101%,98.9%,102%,97.1%,103
O=c1[nH]c(=S)[nH]c2nc[nH]c12,99.5%,103%,84.6%,107%,105%,96.9%,110%,97.6%,110
COc1ccc2c(c1)C/C(=C\c1cc(-c3cc(OC)c(OC)c(OC)c3)n[nH]1)C2=O,91.1%,89.3%,78.4%,91.9%,92.3%,56%,75.5%,88.1%,99.3
COc1cc2nc(Cl)nc(Nc3cccc(C(=O)/C=C/c4ccccc4)c3)c2cc1OC,-34.1% (active),4.17% (active),62.1%,32.9%,21.4%,49.2%,68.8%,57.8%,56.4
C[C@H]1[C@@H]2[C@H]3CC[C@@H]4[C@@]5(C)Cc6c([nH]c7ccccc67)C(C)(C)[C@@H]5CC[C@@]4(C)[C@]3(C)CC[C@]23CO[C@]1(C)[C@@H](C(=O)/C=C/c1ccccn1)C3,85.9%,82.6%,90.9%,85.6%,81.7%,60.3%,88.5%,79%,97.4
O=c1c2sc3ncc(Br)cc3c2ncn1-c1cccc(Cl)c1,88.5%,71.5%,16.4%,89.5%,33.4%,81.9%,76.2%,80.3%,78
Cc1csc(Nc2nc(-c3cccc(Br)c3)nc(C(Cl)(Cl)Cl)n2)n1,59.3%,18.9%,52.5%,39.8%,35.8%,48.9%,91.1%,60.5%,47
O=C(N/N=C\c1c(O)ccc2ccccc12)C1CC1,28.4%,69.6%,53.8%,54.9%,35.6%,45.8%,53.1%,25.2%,69.7
CC1(C)C(=O)/C(=C\c2ccco2)C[C@]2(C)[C@H]3CC[C@@H]4[C@@H](C(=O)/C=C/c5ccco5)CC[C@@]4(C)[C@]3(C)CC[C@@H]12,79.6%,75.7%,68.1%,46.8%,50.7%,80.4%,-49.9% (active),12.5%,32.1
Clc1ccc2[nH]cc(-c3nc(-c4c[nH]c5ncccc45)cs3)c2c1,1.33% (active),16.1%,56.8%,65.1%,34.6%,39.2%,64.9%,44.2%,85.9
Cc1ccc(/C=C(\C#N)c2cc3ccccc3n2C)cc1,10.3%,17.1%,19.4%,29.3%,30.9%,36.1%,23%,20%,65.4
Cn1cc(-c2nc(-c3c[nH]c4ncccc34)cs2)c2cc(F)ccc21,19.6%,19.6%,31.6%,53.3%,36.7%,33.6%,51.4%,47.6%,60.5
Cc1ccc(Sc2sc(-c3ccccc3)nc2[P+](c2ccccc2)(c2ccccc2)c2ccccc2)cc1,1.24% (active),3.9% (active),-3.74% (active),10.4%,13.8%,-30.6% (active),-97.6% (active),-33.7% (active),25.5
CN(C)c1ccc(-c2ccc(-c3ccc(C(=N)N)c(F)c3)s2)cc1,-80.8% (active),-61.2% (active),98.9%,-71% (active),-96.2% (active),-90.4% (active),-64.9% (active),-93.3% (active),74.5
CC1(C)C(=O)CC[C@]2(C)[C@H]3C(=O)C=C4[C@@H]5C[C@@](C)(C(=O)NCCNCCN)CC[C@]5(C)CC[C@@]4(C)[C@]3(C)CC[C@@H]12,99.4%,98%,-29.7% (active),98.4%,88.3%,90.4%,96.8%,98.1%,104
CN1CCN(CC#CCn2c3c(c4ccccc42)C[C@]2(C)[C@H]4CC[C@@H]5[C@H]6[C@H]7OC(=O)[C@@]6(CCC7(C)C)CC[C@@]5(C)[C@]4(C)CC[C@H]2C3(C)C)CC1,38.1%,30.4%,113%,87.6%,25%,58.5%,93.3%,99.5%,106
CCc1ccc(-c2ccc(Nc3ccccc3)nn2)cc1S(N)(=O)=O,65.3%,68%,123%,105%,80.8%,60.6%,79.8%,81.1%,87.7
CN1CCN(CCOc2ccc(-c3cnc4c(-c5cccc(F)c5)cnn4c3)cc2)CC1,2.6% (active),4.57% (active),88.1%,83.9%,46.6%,51.2%,72%,78.3%,92.1
Cn1cc(-c2nc(-c3cn(C)c4ncccc34)cs2)c2ccccc21,20.4%,9.24% (active),20.9%,51.4%,31.8%,53.6%,21.9%,33.2%,46.5
O=[N+]([O-])c1cccc(/C=N\Nc2ccccc2)c1,58%,80%,78.5%,95.5%,83.4%,67%,92.5%,4.87% (active),103
N#CC1=C(N)Oc2ccc3ccccc3c2C1c1ccccc1 (configuration not stated),19.5%,17.7%,-16.3% (active),29.5%,32.5%,40.6%,25.7%,18.6%,54.6
O=C1OC(c2ccc(Cl)c(Cl)c2)=C/C1=C/c1cccc([N+](=O)[O-])c1,99.1%,93.7%,92.9%,94.9%,99.2%,97.9%,102%,88.7%,105
C=C(C)[C@@H]1CC[C@]2(c3nnc(-c4ccncc4)o3)CC[C@]3(C)[C@H](CC[C@@H]4[C@@]5(C)CCC(=O)NC(C)(C)[C@@H]5CC[C@]43C)[C@@H]12,100%,99.6%,93.7%,92.5%,96%,69.5%,90.1%,79.7%,109
Cc1cc(C)n(Cc2cc(C(C)(C)C)cc(C(C)(C)C)c2)c(=O)c1C#N,86.8%,99.4%,96.1%,95.8%,97.9%,79%,90.7%,72.8%,102
CN1CCN(c2nc(-c3csc(-c4cccs4)n3)cc3ccccc23)CC1,7.33% (active),-27.3% (active),54.5%,66.1%,28.8%,39.8%,43.7%,33.6%,68.9
Fc1cccc(-c2[nH]nc3nc(Nc4cccnc4)sc23)c1,37.1%,14.5%,47.5%,40.2%,38.6%,33.1%,33%,57.2%,68.6
